According to the supplement of paper PMC11417369:
Over roughly 25,000 sequences, “ln(normalized median fluorescence intensity)” has its median near 9.7; the highest 2% begin near 11. Only a selection was taken, and the highest values are over-represented in it overall.

tested on: PfAP2-HC AP2 domain (GST-tagged); assay: gcPBM binding intensity (ln(normalized median fluorescence intensity)); higher = stronger DNA binding
Outline: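 Plasmodium falciparum DNA-binding domains carrying a GST tag were expressed in E. coli and applied for 1 h, at about 25 μg on average, to an Agilent 4 × 180k array. The array held primer-extended double-stranded 36-bp intergenic genomic probes together with negative controls, and binding took place in 1× PBS with 1% milk, 0.2 mg/ml BSA, 0.5% salmon testes DNA and 0.03% Triton X-100. An Alexa488 anti-GST antibody detected bound protein, and the array was scanned at 488 nm. Binding intensity is taken as the highest Masliner-normalised natural-log median intensity across replicate spots of either probe orientation.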

| Sequence | gcPBM binding intensity (ln) |
| --- | --- |
| ATGCATAAAAGAAATACACACATAAATATATAAATA [CACACA_site2163] | 9.99 |
| AAAAAAAAAAAAAAAAAAAAACACCCAAAAAAATAT [XGTACX_negctrl_site210] | 10.1 |
| TTATATATTTTTATGTGTACTTATATATATATATAT [XGTACX_site6211] | 9.77 |
| ACATTCACAAAATTTTGTACACATATATATATATAT [XGTACX_site3518] | 9.96 |
| AATATATACACATGCGCACACACAAGTGGGAAATTT [CACACA_site8527] | 10.2 |
| CTAAGAAAAAATAAAGCACACAAATATTTTAAAAAC [CACACA_site9094] | 9.93 |
| AAAATGAACTCACGAGCACACACACCCATATATATA [CACACA_site8247] | 10.3 |
| ACATACATACCCCCACGTACGTACCGAAACACCACC [XGTACX_site1982] | 9.84 |
| AAAAAGAAAAAACTTACACACATATATACACCCATG [CACACA_site8079] | 11.3 |
| AAGAAAAAAAAAAAAACACACATATATATATATATA [CACACA_site2027] | 10.2 |
| AAAAAAATTAAACACACACACACATATATATATATA [CACACA_site4718] | 11.5 |
| TACGTAGCCACACTAACACACACAAATATGCACAAT [CACACA_site8942] | 10.9 |
| AAAAAAAACACGCGCACACACACACCCACAGACACA [CACACA_site5253] | 10.7 |
| TATAAATAAAAACACACACACATATATATATATATA [CACACA_site2319] | 10.4 |
| TATATATATATATATTGTACATAATGTATATATGTT [XGTACX_site3448] | 9.74 |
| TACATGAATAAACTTACACACACCCATGCATACATA [CACACA_site97] | 10.4 |
| TATAAATACAGATACACACACACACCGATATATATA [CACACA_site5271] | 10.4 |
| TATTACCCATATTATACACACATATATTATATATAT [CACACA_site1567] | 10.2 |
| CACAAGAAAGTTCACACACACACATATATATATATA [CACACA_site6009] | 10.1 |
| AGTATACATATATATACACACATATATATATATATA [CACACA_site300] | 9.8 |
| TCAAAGCACCCATACACACACATATATATATATATA [CACACA_site4317] | 10.5 |
| GTAGAGCATAATAAAACACACACATACATACATATA [CACACA_site8217] | 10.4 |
| TTTAAATCGTTAAAAACACACAAAAAAAATCAATTA [CACACA_site2519] | 9.59 |

| Sequence | gcPBM binding intensity (ln) |
| --- | --- |
| ATCATAAATATAGCAACACACGGATTACATAAAATA [CACACA_site2796] | 9.85 |
| TTTTAAAGAAAATATTTTATCATTATTTTTTGTACT [CACACA_negctrl_site1648] | 9.57 |
| ATAATGAAAAGGAACATACACACCCCATATAAATAT [CACACA_site3442] | 10.3 |
| AAAGGATATAGACACACACACACATATATATATATA [CACACA_site2200] | 11.4 |
| ACGCACGAAATAAATACATGCATATTGTAAAAATTA [TGCATGCA_site310] | 9.48 |
| AAAATTTAAAGCATGACACACAATTATATTATGTGC [CACACA_site3435] | 9.76 |
| CAAGCACCCAGACACACACACACACCCACACCCACA [CACACA_site369] | 11.2 |
| AAAATACACGCATACACACACACACGCGCACATATA [CACACA_site6448] | 10.6 |
| CTAAAATACGGACACACACACACATATATATATATA [CACACA_site6138] | 11.4 |
| TTAGGACAAAAAAAAATAAAAATAAAATAAAATAAT [CACACA_negctrl_site1613] | 9.61 |
| TGTACAAATATGTACACACACACATATATATATATA [CACACA_site584] | 10.3 |
| AATATATAGAGAGATATGCACACTGTATGAATGCAC [CACACA_site2677] | 9.78 |
| AAAAACCATTGGCACACACACATAATATATAATATA [CACACA_site4903] | 11.4 |
| AAGATAACAAGTAATCAATCTAATTATTAATTATAT [CACACA_negctrl_site1713] | 9.52 |
| CATAAAATATAAAACACACACACATATATTTATATA [CACACA_site6247] | 10.5 |
| TAATACTTAGAGAAAAGTACGTATGAACTTATGTAA [XGTACX_site5504] | 9.59 |
| CTAGCAAATACATACACACACACACCGATACATATA [CACACA_site9164] | 10.7 |
| AAAAAAAAAAAAAACACACACACACCCATACCCATA [CACACA_site5577] | 10.5 |
| AACATATACACGAACACACACACATATAAATAAATA [CACACA_site6380] | 10.4 |
| TTTTATAAAAACAAAAACAAAGGCACTTTCTAAAGA [XGTACX_negctrl_site130] | 9.58 |
| CTATGAACACACACATGTACATATATTAACTCGCTA [XGTACX_site8805] | 9.98 |
| ATGGTACATACATACACACACACAAAAAAAAAAAAA [CACACA_site1578] | 11.3 |
